Reference: PubChem BioAssay AID1159580 (chemical genetic matrix, 2015)
Among all 5,500 compounds or so, about 2,000 (36%) were called active. Roughly 18% stayed inconclusive and do not appear here. Cut-off read from the data, not from the text of the source: active = normalized growth mostly below about 0.91 (no sharp cut-off); inconclusive = no clear call, values can overlap the other calls; inactive = mostly above about 0.92. The list shows a part of the results.

Assay: chemical genetic growth profiling, strain panel (AID 1159580);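 note: tested at 20 µM; growth read once vehicle control cultures reached saturation at 30 °C; 1 = growth at the plate median or of vehicle wells; lower values mean less growth of the strain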
Settings: growth OD

Measured: normalized growth

COC1=C[C@@H]2[C@@H]3Cc4ccc(OC)c(O)c4[C@]2(CCN3C)CC1=O
inactive: S. cerevisiae deletion strains, locus YJR075W, strain HOC1, hits give low values 0.928 | S. cerevisiae deletion strains, locus YKL009W, strain mrt4, hits give low values 0.978 | S. cerevisiae deletion strains, locus YKL068W, hits give low values 0.977 | S. cerevisiae deletion strains, locus YKL085W, strain MDH1 (second series), hits give low values 0.979 | S. cerevisiae deletion strains, locus YKL085W, strain MDH1, hits give low values 0.979 | S. cerevisiae deletion strains, locus YKL160W, strain elf1, hits give low values 0.996 | S. cerevisiae deletion strains, locus YKL190W, strain CNB1, hits give low values 0.977 | S. cerevisiae deletion strains, locus YKR001C, strain vps1, hits give low values 0.992 | S. cerevisiae deletion strains, locus YKR026C, strain gcn3, hits give low values 1 | S. cerevisiae deletion strains, locus YKR091W, strain srl3, hits give low values 0.984 | S. cerevisiae deletion strains, locus YLL001W, strain dnm1, hits give low values 0.997 | S. cerevisiae deletion strains, locus YLL026W, hits give low values 0.982 | S. cerevisiae deletion strains, locus YLL041C, strain sdh2, hits give low values 1 | S. cerevisiae deletion strains, locus YLR027C, strain aat2, hits give low values 1 | S. cerevisiae deletion strains, locus YLR039C, strain RIC1, hits give low values 0.98 | S. cerevisiae deletion strains, locus YLR058C, strain SHM2, hits give low values 0.976 | S. cerevisiae deletion strains, locus YLR102C, strain apc9, hits give low values 0.971 | S. cerevisiae deletion strains, locus YLR113W, strain HOG1, hits give low values 1.01 | S. cerevisiae deletion strains, locus YLR221C, strain rsa3, hits give low values 0.993 | S. cerevisiae deletion strains, locus YLR258W, strain gsy2, hits give low values 0.987 | S. cerevisiae deletion strains, locus YLR262C, strain YPT6 (second series), hits give low values 0.999 | S. cerevisiae deletion strains, locus YLR262C, strain YPT6, hits give low values 0.926 | S. cerevisiae deletion strains, locus YLR268W, strain sec22, hits give low values 0.967 | S. cerevisiae deletion strains, locus YLR320W, strain mms22, hits give low values 1 | S. cerevisiae deletion strains, locus YLR330W, strain CHS5, hits give low values 0.999 | S. cerevisiae deletion strains, locus YLR342W, strain FKS1 (second series), hits give low values 1.03 | S. cerevisiae deletion strains, locus YLR342W, strain FKS1, hits give low values 1 | S. cerevisiae deletion strains, locus YLR357W, strain rsc2, hits give low values 0.943 | S. cerevisiae deletion strains, locus YLR370C, strain arc18, hits give low values 1 | S. cerevisiae deletion strains, locus YLR371W, strain rom2, hits give low values 0.952 | S. cerevisiae deletion strains, locus YLR384C, strain iki3, hits give low values 0.987 | S. cerevisiae deletion strains, locus YLR418C, strain cdc73, hits give low values 0.969 | S. cerevisiae deletion strains, locus YML016C, strain PPZ1, hits give low values 0.979 | S. cerevisiae deletion strains, locus YML032C, strain rad52, hits give low values 0.985 | S. cerevisiae deletion strains, locus YML120C, strain ndi1, hits give low values 1 | S. cerevisiae deletion strains, locus YML124C, strain tub3, hits give low values 0.986 | S. cerevisiae deletion strains, locus YMR058W, strain fet3, hits give low values 1.01 | S. cerevisiae deletion strains, locus YMR078C, strain ctf18, hits give low values 0.977 | S. cerevisiae deletion strains, locus YMR125W, strain sto1, hits give low values 0.975 | S. cerevisiae deletion strains, locus YMR129W, hits give low values 1 | S. cerevisiae deletion strains, locus YMR205C, strain PFK2, hits give low values 0.985 | S. cerevisiae deletion strains, locus YMR231W, strain pep5, hits give low values 0.995 | S. cerevisiae deletion strains, locus YMR263W, strain SAP30, hits give low values 0.962 | S. cerevisiae deletion strains, locus YMR307W, strain GAS1, hits give low values 1.03 | S. cerevisiae deletion strains, locus YNL067W, strain RPL9B, hits give low values 0.988 | S. cerevisiae deletion strains, locus YNL071W, strain lat1, hits give low values 0.996 | S. cerevisiae deletion strains, locus YNL128W, strain TEP1, hits give low values 0.961 | S. cerevisiae deletion strains, locus YNL153C, strain GIM3, hits give low values 0.96 | S. cerevisiae deletion strains, locus YNL183C, strain NPR1, hits give low values 0.959 | S. cerevisiae deletion strains, locus YNL209W, strain ssb2, hits give low values 1.01 | S. cerevisiae deletion strains, locus YNL233W, strain BNI4, hits give low values 0.979 | S. cerevisiae deletion strains, locus YNL248C, strain rpa49, hits give low values 0.978 | S. cerevisiae deletion strains, locus YNL250W, strain rad50, hits give low values 0.981 | S. cerevisiae deletion strains, locus YNL271C, strain bni1, hits give low values 0.988 | S. cerevisiae deletion strains, locus YNL298W, strain CLA4, hits give low values 0.96 | S. cerevisiae deletion strains, locus YNL307C, strain MCK1, hits give low values 0.989 | S. cerevisiae deletion strains, locus YNL322C, strain KRE1 (second series), hits give low values 0.975 | S. cerevisiae deletion strains, locus YNL322C, strain KRE1, hits give low values 0.98 | S. cerevisiae deletion strains, locus YNR049C, strain mso1, hits give low values 1.01 | S. cerevisiae deletion strains, locus YNR052C, strain pop2, hits give low values 0.982 | S. cerevisiae deletion strains, locus YOL006C, strain TOP1, hits give low values 0.942 | S. cerevisiae deletion strains, locus YOL012C, strain htz1 2.19 | S. cerevisiae deletion strains, locus YOL147C, strain pex11, hits give low values 0.992 | S. cerevisiae deletion strains, locus YOR001W, strain rrp6, hits give low values 1.01 | S. cerevisiae deletion strains, locus YOR061W, strain CKA2, hits give low values 0.962 | S. cerevisiae deletion strains, locus YOR069W, strain VPS5, hits give low values 0.987 | S. cerevisiae deletion strains, locus YOR070C, strain gyp1, hits give low values 0.986 | S. cerevisiae deletion strains, locus YOR080W, strain dia2, hits give low values 0.999 | S. cerevisiae deletion strains, locus YOR083W, strain WHI5, hits give low values 0.974 | S. cerevisiae deletion strains, locus YOR106W, strain vam3, hits give low values 0.997 | S. cerevisiae deletion strains, locus YOR136W, strain idh2, hits give low values 0.988 | S. cerevisiae deletion strains, locus YOR144C, strain elg1, hits give low values 0.986 | S. cerevisiae deletion strains, locus YOR184W, strain ser1, hits give low values 0.99 | S. cerevisiae deletion strains, locus YOR231W, strain MKK1, hits give low values 0.998 | S. cerevisiae deletion strains, locus YOR265W, strain rbl2, hits give low values 1.01 | S. cerevisiae deletion strains, locus YOR270C, strain vph1, hits give low values 0.996 | S. cerevisiae deletion strains, locus YOR290C, strain snf2, hits give low values 0.987 | S. cerevisiae deletion strains, locus YOR316C, strain cot1, hits give low values 0.965 | S. cerevisiae deletion strains, locus YPL051W, strain arl3, hits give low values 0.985 | S. cerevisiae deletion strains, locus YPL055C, strain LGE1, hits give low values 0.9 | S. cerevisiae deletion strains, locus YPL078C, strain atp4, hits give low values 0.983 | S. cerevisiae deletion strains, locus YPL106C, strain sse1, hits give low values 0.961 | S. cerevisiae deletion strains, locus YPL240C, strain hsp82, hits give low values 0.985 | S. cerevisiae deletion strains, locus YPL241C, strain CIN2, hits give low values 0.985 | S. cerevisiae deletion strains, locus YPL256C, strain CLN2, hits give low values 1.02 | S. cerevisiae deletion strains, locus YPR119W, strain clb2, hits give low values 0.984 | S. cerevisiae deletion strains, locus YPR141C, strain kar3, hits give low values 0.945 | S. cerevisiae deletion strains, locus YPR163C, strain tif3, hits give low values 0.983 | S. cerevisiae deletion strains, locus YPR167C, strain met16, hits give low values 0.979 | S. cerevisiae deletion strains, strain wtn01, hits give low values 0.992 | S. cerevisiae strains, strain wild type, hits give low values 0.992
